Bioassay records from PubChem BioAssay.
FEN1 inh: human FEN1 inhibition | Recombinant FEN1 flap cleavage, fluorescence, 15 min | Potency, µM (series often up to 114 µM), inactives show at the top dose activity change, negative = inhibition, actives largely listed as inhibitors | hit rate 0.35% among 390,000 | AID 588795; note: % is set by controls: 0 for no effect and ±100 for the full control effect; nearly all actives have a fitted effect of over 65% in size
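Reaction started by adding substrate (50 nM final) to 10 nM enzyme after 15 min room-temperature compound preincubation. Reads at 0 and 15 min, with data normalized and fitted to a four-parameter Hill equation.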
POLH inh: DNA polymerase eta (human) inhibition; Q9Y253; recombinant Pol eta, fluorescent DNA replication assay; Potency, µM (doses to about 114 µM), for inactives: at the top dose activity change, negative = inhibition, hits mostly inhibitors; hit rate 1.2% among 390,000; AID 588591; note: % is set by controls: 0 for no effect and ±100 for the full control effect
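Fluorescent replication assay: 50 nM final substrate added after a 15 min room-temperature compound preincubation with 10 nM enzyme. Signal taken at 0 min and again at 10 min.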
Pol beta inh: blocks human DNA polymerase beta activity | P06746 | Pol beta primer extension/strand displacement, fluorescence kinetic | Potency, µM (top dose mostly 114 µM), without a hit: at the highest dose activity change, negative = inhibition, hits mostly inhibitors | hit rate 1.3% among 340,000; note: % is set by controls: 0 for no effect and ±100 for the full control effect
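Pol beta (10 nM) and compounds were preincubated 15 min at room temperature, then 50 nM substrate (final) started primer extension/strand displacement. Reads were taken at 0 and 10 min; concentration-response data were fitted to a four-parameter Hill equation.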
WRN helicase inh: WRN helicase (human) inhibition; WRN helicase unwinding, fluorescent forked duplex, kinetic; Q14191; Potency, µM (series often up to 114 µM), for the others: at the top dose activity change, negative = inhibition, most hits filed as inhibitors; hit rate 0.46% among 360,000; note: % is set by controls: 0 for no effect and ±100 for the full control effect; nearly all actives have a fitted effect of over 55% in size
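Primary qHTS, 1536-well format. 20 nM WRN + compound, 15 min RT; start with 100 nM forked fluorophore/quencher duplex, 2 mM ATP (final); kinetic read ex 525/em 598 nm.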
Pol iota inh: inhibitors of human DNA polymerase iota | Q9UNA4 | Pol iota fluorescent replication assay, 10 min | Potency, µM (titrated, usually from 115 µM), inactives show at the top dose activity, negative = inhibition, most hits filed as inhibitors | hit rate 1% among 390,000
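Pol iota at 10 nM preincubated 15 min with compounds at room temperature; reaction started with fluorescent substrate, 50 nM final. Fluorescence read kinetically at 0 and 10 min; buffer-only wells as negative control.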
Pol kappa inh: inhibitors of human DNA polymerase kappa; purified Pol kappa, fluorescent DNA synthesis assay, 10 min; Potency, µM (highest dose often 107 µM), without a hit: at the top dose activity, negative = inhibition, actives largely listed as inhibitors; hit rate 0.53% among 400,000; note: % is set by controls: 0 for no effect and ±100 for the full control effect
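Inhibition of 10 nM Pol kappa is measured by a fluorescent read-out at 0 and 10 min following addition of 50 nM substrate (final), with a 15-min room-temperature compound preincubation.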
* hit, by the source's call; ? = inconclusive; · = no result shown; ! = not active in a repeat; [ ] = remark or other dose. Shown are actives, neighbours in structure and some others; about 2.4% of the full set was active somewhere. Calls come from the whole dose curve; as a rule, active = well fitted curve in the direction sought with a large enough effect; inconclusive = small, poorly fitted or top-dose-only effect, or another doubt; inactive = no such curve, though single readings can be large; an effect the other way counts as inactive or inconclusive. Potency is the fitted concentration of half-maximal effect.

SMILES	FEN1 inh	POLH inh	Pol beta inh	WRN helicase inh	Pol iota inh	Pol kappa inh
CCn1c(=N)c(S(=O)(=O)c2ccccc2)cc2c(=O)n3ccccc3nc21	-2.0%	-2.4%	-1.0%	11.2%	3.5%	5.8%
O=C(O)c1ccc(-c2nc(-c3ccc(Cl)c(Cl)c3)cs2)cc1	-4.5%	-14.8%	10.3%	9.9%	-5.3%	10.8%
CCc1ccccc1N(C)C(=O)c1cc2c(=O)oc3ccccc3c2s1	-12.8%	-21.9%	12.9%	·	-2.6%	-6.9%
c1coc(CNc2nc(-c3cccs3)cs2)c1	-9.4%	-21.5%	20µM*	-9.1%	173.0%	-8.2%
Cc1ccc(CCNC(=O)c2cccc(Nc3nc4ccccc4nc3-n3nc(C)cc3C)c2)cc1	-8.6%	-3.8%	23.1%	·	17.3%	-9.7%
Clc1nc(Oc2ccccc2)nc(-c2cn(-c3ccccc3)c3ccccc23)n1	-22.8%	-11.5%	-29.5%	-11.5%	0.6%	12.4%
O=c1c(Cl)c(N2CCCCC2)cnn1-c1nc2ccccc2[nH]1	2.3%	-0.4%	-5.0%	-2.2%	12.3%	-9.3%
CC1=C([N+](=O)[O-])C(c2ccc(Cl)cc2)NC(=O)N1C (configuration not stated)	-13.2%	-4.3%	5.8%	70.8µM*	30.2%	0.2%
CCOC(=O)c1c2c([nH]c(=S)c1C#N)CCCC2	-7.3%	79.4µM*	?	-27.4%	?	-17.1%
COc1cccc(=O)c2c(C)n(-c3ccc(C(=O)O)cc3)c(C)c12	-35.9%	12.6µM*	15.8µM*	?	15.8µM*	50.1µM*
O=C(O)c1cc(N/N=C/c2ccc3c(c2)OCCO3)ccc1Cl	3.4%	25.1µM*	?	-18.4%[57.1 µM]	?	?
Cc1ccc(N/C(C(Cl)=C(Cl)Cl)=C(/Cl)[N+](=O)[O-])c(C)c1	-9.7%	-10.4%	-1.9%	2.4%	15.8µM*	0.3%
Cc1ccc(/C(N)=N/OC(=O)c2cccs2)cc1	5.0%	-13.9%	-14.0%	2.6%	13.3%	-6.1%
Cc1cccc(NC(=O)CSc2nc(N)cc(N)n2)c1	-3.0%	-14.4%	-0.8%	2.2%[57.1 µM]	30.3%	-0.3%
Cc1ccc2c(C)nc(Nc3nc(CSc4nnc(C)s4)cc(=O)[nH]3)nc2c1	?	29.1%	253.4%	14.4%	37.6%	14.4%
COc1ccc(OC)c(/C=C2\Oc3cc(OCC(=O)N4CCC[C@H]4C(=O)O)ccc3C2=O)c1	?	-15.9%	-0.6%	-20.5%	?	-6.7%
CCN(CC(=O)Nc1ccc(NC(C)=O)cc1)C(=O)c1cccc(-n2cccc2)c1	6.5%	?	·	-29.0%	56.2µM*	-42.5%
COc1ccc(NC(=O)CCS(=O)(=O)c2ccc(Br)s2)cc1	-11.8%	50.1µM*	31.6µM*	-7.4%[11.6 µM]	?	?
CCC(C(=O)Nc1cc(-c2cn3cccnc3n2)ccc1C)c1ccccc1 (configuration not stated)	2.9%	13.2%	39.8µM*	·	-23.4%	-0.3%[60.1 µM]
C#CCOc1c(Br)cc(C2C(C(=O)OC)=C(C)NC3=C2C(=O)c2ccccc23)cc1OCC (configuration not stated)	?	-12.6%	1.1%	·	-1.6%	-21.3%
Nc1ncc(Br)cc1N=Cc1ccccc1	6.2%	-23.9%	39.8µM*	?	10µM*	-27.8%
CCCCCCCCn1c2c(c(=N)c3ccccc31)CCC2	-14.2%	-15.9%	5.7%	7.2%	86.1%	-3.5%
